PGE2 EP2 inh: human EP2 receptor antagonists, primary screen, TR-FRET cAMP, C6 glioma cells; actives 0.52% (n = 260,000); Prostaglandin E2 receptor EP2 subtype (Homo sapiens), P43116; C6 glioma cells expressing human EP2; cells stimulated with saturating PGE2; inhibition, % at 25 µM; AID 1422, 2008;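 active means percent inhibition above 40 after rounding to a whole number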;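 further: rat C6 glioma host cells with rolipram phosphodiesterase inhibitor present; the protocol text gives 20 µM as final concentration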
RAM inhibit: inhibitors of the yeast RAM network, primary screen, dse1pr::URA3 reporter, 5-FOA selection | inhibition, % at 50 µM | AID 868, 2007 | S. cerevisiae dse1pr::URA3 reporter, 5-FOA growth OD615, 2 d; analog-sensitive cbk1-as2 kinase mutant strain | actives 1.8% (n = 190,000);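 active means inhibition above a set limit, 3 SD over mean compound inhibition, cut at about 8.4% in these data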;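 further: inhibition rescues growth on 5-FOA so higher OD means more RAM inhibition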
Rev-erbA mod: modulators of Rev-erb alpha DNA binding, primary screen, biochemical, FITC-DNA, fluorescence polarization, uHTS; Rev-erbα–FITC-DNA binding, 90 min; actives 0.79% (n = 370,000); Nuclear receptor subfamily 1 group D member 1 (Homo sapiens), P20393; AID 1259318, 2017; activity, % at 10 µM;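 active means activity above about 14%, limit read from the data; passing the limit was not always enough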
Target sequence (P20393 whole entry, looked up): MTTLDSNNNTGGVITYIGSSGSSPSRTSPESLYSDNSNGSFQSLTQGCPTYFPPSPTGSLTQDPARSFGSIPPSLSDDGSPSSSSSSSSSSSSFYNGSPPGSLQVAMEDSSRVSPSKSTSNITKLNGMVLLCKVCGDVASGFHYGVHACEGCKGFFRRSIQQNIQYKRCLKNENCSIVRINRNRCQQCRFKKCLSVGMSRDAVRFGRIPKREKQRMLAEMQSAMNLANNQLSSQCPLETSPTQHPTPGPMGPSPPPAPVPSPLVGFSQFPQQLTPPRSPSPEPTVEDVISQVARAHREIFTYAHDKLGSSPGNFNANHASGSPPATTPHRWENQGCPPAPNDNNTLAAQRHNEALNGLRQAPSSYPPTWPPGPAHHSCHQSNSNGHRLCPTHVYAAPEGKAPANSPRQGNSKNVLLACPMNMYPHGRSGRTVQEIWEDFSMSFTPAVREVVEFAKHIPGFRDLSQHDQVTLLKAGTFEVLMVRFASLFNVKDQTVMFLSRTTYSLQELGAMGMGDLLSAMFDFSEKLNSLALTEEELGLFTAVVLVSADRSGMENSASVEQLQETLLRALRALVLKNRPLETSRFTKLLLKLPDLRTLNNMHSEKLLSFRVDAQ
EP2 modulator: EP2 receptor modulators, cAMP readout, primary screen, cell-based, HTRF cAMP, PGE2 stimulation | Prostaglandin E2 receptor EP2 subtype (Homo sapiens), P43116 | EP2-expressing cells, cAMP HTRF FRET, PGE2 co-stimulation | induction, % at 25 µM | actives 0.83% (n = 260,000) | AID 940, 2007;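 active means compounds whose cAMP rise, as percent of the full-agonist control response, exceeds 60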;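 further: rat C6 glioma line stably carrying human EP2 under a CMV promoter; the protocol text gives 20 µM as final concentration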
SKN-1 inh: suppressors of acrylamide-induced Pgst-4::GFP reporter in worms, primary screen, SKN-1 inhibitor project, whole organism, uHTS, GFP/RFP fluorescence ratio, strain VP596 | C. elegans VP596 Pgst-4::GFP/RFP ratio, 24 h | inhibition, % at 21.8 µM | actives 0.49% (n = 360,000) | AID 624304, 2012;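 active means interference check ratio from 0.5 to 1.5 plus GFP to RFP signal ratio inhibition reaching or exceeding a fixed threshold, cut at about 30% in these data, passing the limit was not always enough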
PG9 binder: binders of HIV-1 gp120 antibody PG9, primary screen, biochemical, TR-FRET | HIV-1 gp120 / PG9 antibody interaction | TR-FRET gp120-PG9 antibody binding | inhibition, % at 6.7 µM | actives 0.43% (n = 360,000) | AID 624416, 2012; in the data active means inhibition above about 8.5%
RAM 5-FOA: 5-FOA growth of efflux-deficient control yeast, dose response, counter-screen for RAM network inhibitor project, S. cerevisiae, OD615; shares compounds with RAM inhibit; 1,200 tested, under 10 active; max inhibition, %; AID 1305, 2008; S. cerevisiae efflux-deficient reporter strain, 5-FOA growth OD615, 2 days; call rule not given here
A number is an active result; i = inactive; nt = not tested or not shown. An excerpt weighted towards active compounds, which were near 2.9% of everything screened.

SMILES | PGE2 EP2 inh | RAM inhibit | Rev-erbA mod | EP2 modulator | SKN-1 inh | PG9 binder | RAM 5-FOA
CCCS(=O)(=O)c1c(S(=O)(=O)CCC)c2c(N)cccn2c1C(=O)c1ccc(Br)cc1 | i | 13 | i | i | i | i | i
O=C(CCC(=O)OCCCC(F)(F)C(F)(F)F)Nc1ccc(Cl)cc1Cl | i | 29 | i | i | i | i | i
COc1ccc2c(CC(=O)OCC(=O)Nc3cc(C)c(C)cc3[N+](=O)[O-])coc2c1 | i | 12.2 | i | i | i | i | i
Cc1ccc(C(=O)C(OC(=O)CCC(=O)Nc2cccc(C)c2)c2ccccc2)cc1 (configuration not stated) | i | 13 | i | i | i | i | i
c1ccc(-c2csc(N3CCN(c4ccccn4)CC3)n2)cc1 | i | i | i | i | 47 | i | nt
CCOC(=O)COc1ccccc1/C=C\[N+](=O)[O-] | 92 | i | nt | i | i | nt | nt
O=C(NCCc1ccccc1)N1c2ccccc2Sc2ccccc21 | i | 9.8 | i | i | i | i | nt
COCC(C)n1c(SCc2ccc(OC)c(F)c2)nc2ccccc2c1=O (configuration not stated) | i | 14 | i | i | i | i | i
Cc1ccc2c(c1)C(O)CC1(CCN(CC(O)c3ccc(Cl)c(Cl)c3)CC1)O2 (configuration not stated) | i | nt | nt | i | nt | nt | nt
Fc1ccc(CSc2nnc(Cc3sc(-c4ccccc4)nc3-c3ccccc3)o2)cc1 | i | 22 | i | i | i | i | i
O=C(CCCCCn1c(=S)[nH]c2ccc(N3CCOCC3)cc2c1=O)NCc1ccccc1Cl | i | i | i | i | i | i | nt
COc1ccc(-c2cc3ncc(-c4ccccc4)c(N)n3n2)cc1 | i | i | i | i | i | i | nt
COc1ccc(OC)c(C2/C(=C(/O)c3ccc(OC)c(OC)c3)C(=O)C(=O)N2C)c1 (configuration not stated) | i | nt | nt | i | nt | nt | nt
Cc1ccc(C(C)C)c(OCC(=O)OCc2c(C)noc2C)c1 | i | 23 | i | i | i | i | i
Cn1ccc(-c2ccccc2)c(C#N)c1=O | i | i | i | i | i | i | nt
Clc1ccc(-c2nnc(-c3ccccc3Cl)o2)cc1 | i | i | i | i | 62 | i | nt
O=C(CSc1nnc(-c2cccc(S(=O)(=O)N3CCCCC3)c2)o1)NCCC1=CCCCC1 | i | 11.5 | i | i | i | i | i
CC(C)CSc1nc(N2CCOCC2)c2c(c1C#N)CC(C)(C)SC2 | i | 21.6 | i | i | i | i | i
Cc1ccc2[nH]c(CN3CCN(S(=O)(=O)N4CCOCC4)CC3)c(C)c2c1 | i | nt | nt | i | nt | nt | nt
Clc1ccc(CSc2nnc(/C=C/c3ccccc3)o2)cc1 | i | 13 | i | i | i | i | i
CCCC(C)NC(=O)C1CCN(S(=O)(=O)c2cc(OC)ccc2OC)CC1 (configuration not stated) | i | nt | nt | i | nt | nt | nt
N#Cc1nc(-c2ccc(OCc3ccccc3)cc2)oc1NCc1ccco1 | i | 16 | i | i | i | i | i
CCOC(=O)c1nn(-c2ccccc2)c(=O)cc1SC(C)C | i | i | i | i | i | i | nt
CC1(C)O[C@H]2[C@H](O)C[C@](O)(C(N)=O)C[C@H]2O1 | i | nt | nt | i | nt | nt | nt
CCN1CCN(c2ccc(NC(=O)c3ccccc3F)cc2)CC1 | 59 | nt | nt | i | nt | nt | nt
SMILES | PGE2 EP2 inh | RAM inhibit | Rev-erbA mod | EP2 modulator | SKN-1 inh | PG9 binder | RAM 5-FOA
CCN(CC)S(=O)(=O)c1cccc(-c2nnc(SCCCC(=O)c3ccccc3)o2)c1 | i | 11.8 | i | i | i | i | i
Ic1ccc(Nc2nc(N3CCOCC3)nc(N3CCOCC3)n2)cc1 | i | nt | nt | i | nt | nt | nt
C/C(=N\Nc1ccc([N+](=O)[O-])cc1)c1ccc(C#N)cc1 | i | nt | i | i | i | i | nt
COc1ccccc1-n1c(COc2ccccc2-c2ccccc2)nnc1SCC(=O)c1c(N)n(C)c(=O)n(C)c1=O | i | 14.0 | i | i | i | i | i
Cc1ccc(NC(=S)N(Cc2cccs2)Cc2cc3cc(C)c(C)cc3[nH]c2=O)cc1 | i | nt | nt | i | nt | nt | nt
COc1ccc(NC(=S)N2CCCC2c2ccc(OC)c(OC)c2)cc1 (configuration not stated) | i | 9.9 | i | i | i | i | nt
O=C1NC2(CCN(C(=O)CCCc3c[nH]c4ccccc34)CC2)Oc2ccccc21 | i | nt | nt | i | nt | nt | nt
O=C(c1ccc(S(=O)(=O)NCc2ccco2)cc1)N1CCN(c2ccc(F)cc2)CC1 | nt | nt | i | nt | 33 | i | nt
Cc1ccnc(N2C(=O)c3ccccc3C2Nc2ccccc2Cl)c1 (configuration not stated) | i | i | i | i | i | i | nt
Cc1cc(C)cc(NC(=O)COC(=O)CCCNC(=O)c2ccc(Cl)cc2)c1 | i | i | i | i | i | i | nt
Cc1cc2cc(CNC(=O)c3ccc(S(=O)(=O)N4CCCC4)cc3)ccc2n1C | i | i | i | i | 46 | i | nt
COc1ccc(/C=C/C(=O)c2ccc(OC)cc2OC)c(OC)c1 | i | 14 | i | i | i | i | i
COC(=O)C/C=C/[C@@H](C)[C@@H](/C=N/OC[C@@H](C)[C@H](OCc1ccccc1)C(C)C)NS(=O)(=O)c1ccc(C)cc1 | nt | 13 | nt | i | nt | nt | i
O=C(O)c1ccc(Cn2ccc3ccccc32)o1 | nt | nt | i | nt | i | i | nt
CC(C)c1nc2ccccc2c2nnc(SCC(=O)Nc3nc4c(s3)CCCC4)n12 | i | nt | nt | 64 | nt | nt | nt
CN(CCO)c1nc(N)c2c(N)nc3c(c2c1C#N)CC(=O)N3C1CCCC1 | i | i | nt | i | nt | nt | nt
CCn1c(SCC(=O)Nc2cccc(NC(=O)c3ccc(C)cc3)c2)nnc1-c1cccnc1 | i | nt | nt | i | nt | nt | nt
O=C(O)c1cccc(NC(=O)c2cccc(S(=O)(=O)Nc3cccc([N+](=O)[O-])c3)c2)c1 | nt | nt | i | nt | i | i | nt
CCOC(=O)C1CCN(c2ncnc3c2[nH]c2cccc(OC)c23)CC1 | i | i | i | i | i | i | nt
CCSc1ncnc2sc(C)c(C)c12 | i | i | i | i | i | i | nt
N#CC(c1ccccc1)c1ccc(C(=O)c2ccc(F)cc2)cc1 (configuration not stated) | i | i | i | 62 | i | i | nt

Compound activity from PubChem.
